Test results taken from PubChem BioAssay AID687001 (Broad Institute, 2013).
Measured potencies and affinities stand elsewhere. Calls of active or inactive are those of the source.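 The calls were made as follows: active = signal-lowering compounds whose fitted half-maximal concentration is at or below twice the top tested dose in every run; inconclusive = runs disagree, flat 30 to 70% inhibition, or poor curve fit; inactive = the rest.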

Biological target: Protein S100-A4 (Homo sapiens) (UniProt P26447)
Assay: human S100A4 peptide interaction inhibition curves – biochemical, fluorescence polarization, cherry-picked hits, dose response (AID 687001)
Conditions: FP, S100A4/TAMRA-myosin IIA peptide binding; series mostly up to 11 µM

Chain of Protein S100-A4 (Homo sapiens) (P26447 whole entry, looked up): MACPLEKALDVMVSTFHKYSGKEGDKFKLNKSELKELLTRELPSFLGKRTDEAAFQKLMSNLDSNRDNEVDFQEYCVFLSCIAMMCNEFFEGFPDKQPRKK

SMILES | outcome
CN1C(=O)c2cc(NC(=O)C3CCC3)ccc2OC[C@@H]2O[C@@H](CC(=O)NCc3ccccc3F)CC[C@@H]21 | inactive
CCCCN(CC(=O)NC1CCCC1)C(=O)C(=O)Nc1ccc2c(c1)OCCO2 | inactive
Cc1ccccc1S(=O)(=O)N1C[C@H](O)COC[C@@H]2O[C@@H](CC(=O)NCc3ccccc3Cl)CC[C@H]21 | inactive
CCOc1cc(CNCc2ccccc2)ccc1OCc1ccc(Cl)cc1 | inactive
COc1ccc(NC(=O)CN(C)C(=O)C2CC(=O)N(c3ccc4c(c3)OCCO4)C2)cc1 (stereo not drawn) | inactive
CC(C)NC(=O)N(C)C[C@@H]1Oc2c(NC(=O)Nc3cccc4ccccc34)cccc2C(=O)N([C@H](C)CO)C[C@H]1C | inactive
Cn1c(/C(C#N)=C(\O)c2cc(Cl)sc2Cl)nc2ccccc21 | inactive
COc1ccc(NC(=O)Nc2ccc3c(c2)CC(=O)N([C@@H](C)CO)C[C@@H](C)[C@H](CN(C)Cc2ccccc2)O3)cc1 | inactive
COc1ccc(CN2C[C@H](O)COC[C@@H]3O[C@@H](CC(=O)N(C)C)CC[C@H]32)cc1 | inactive
C[C@@H]1CN([C@H](C)CO)C(=O)CCCn2cc(nn2)CO[C@H]1CN(C)S(=O)(=O)c1ccc(Oc2ccccc2)nc1 | inactive
Cc1cc(C(=O)CSc2nc(N)cc(=O)[nH]2)ccc1F | inactive
Cc1ccc(S(=O)(=O)N(C)C[C@H]2OCCCC[C@H](C)Oc3ccc(NS(=O)(=O)c4ccccc4)cc3C(=O)N([C@H](C)CO)C[C@@H]2C)cc1 | inactive
COc1ccccc1[C@H]1C(c2ccc(F)cc2)=NN(c2ccccc2)[C@@H]1CO | inactive
C[C@@H]1CN([C@H](C)CO)C(=O)c2cc(C#CC3CC3)cnc2O[C@@H]1CN(C)S(C)(=O)=O | inactive
Cc1cccn2c(=O)c3cc(C(=O)NC4CCCCCC4)sc3nc12 | inactive
ON(CCc1ccncc1)Cc1ccccc1 | inactive
CC(C)C(=O)Nc1ccc2c(c1)C(=O)N(C)[C@H]1CC[C@H](CC(=O)Nc3cccc(F)c3)O[C@@H]1CO2 | inactive

SMILES | outcome
Cc1cc(C)c(NC(=O)CNC(=O)COC(=O)/C=C/c2cccs2)c(C)c1 | inactive
Cc1[nH]c2ccccc2c1CC(=O)Nc1ccc(Nc2cccnc2)c(Br)c1 | inactive
C[C@@H]1CN([C@H](C)CO)C(=O)c2cccc(NC(=O)C3CCCCC3)c2O[C@@H]1CN(C)Cc1ccc(Oc2ccccc2)cc1 | inactive
S=c1[nH]nc(-c2cc(-c3ccsc3)n[nH]2)n1-c1ccccc1 | inactive
CC1NC2(C(=O)N(Cc3ccccc3)c3ccccc32)C2C(=O)N(c3ccccc3)C(=O)C12 (stereo not drawn) | inactive
CCN(CC(=O)Nc1c(F)cccc1F)C(=O)c1ccc(OC)c(S(=O)(=O)NC2CCCC2)c1 | inactive
O=C(C[C@H]1C[C@H]2c3cc(NC(=O)Cc4ccncc4)ccc3O[C@H]2[C@H](CO)O1)NCc1ccccn1 | inactive
COc1ccc(-c2cnc(SCCNC(=O)c3ccc4c(c3)OCO4)[nH]2)cc1 | inactive
Cc1ccc(C)c(N2CCN(S(=O)(=O)c3c(C)[nH]c(C)c3C(=O)N3CCCCC3)CC2)c1 | inactive
COC(=O)C1=C(C)N(C)C(=O)NC1c1cc(Cl)c(O)c(OC)c1 (stereo not drawn) | inactive
Oc1cccc(-c2sc3ccccc3c2-c2ccc(OCCN3CCCCC3)cc2)c1 | inactive
Cc1[nH][nH]c(=O)c1C(c1cc(Br)ccc1O)c1c(C)[nH][nH]c1=O | inactive
COC(=O)c1c(NC(=O)CN(C)CC(=O)Nc2ccc(C)cc2)sc2c1CCC(C)C2 (stereo not drawn) | inactive
CC(C)C#Cc1cnc2c(c1)C(=O)N([C@H](C)CO)C[C@H](C)[C@H](CN(C)C(=O)Nc1ccc(F)cc1)O2 | inactive
Cn1cnc(CCNC(=O)C[C@H]2CC[C@H]3[C@@H](COC[C@@H](O)CN3C(=O)C3CC3)O2)c1 | inactive
O=C(O)c1ccc(/C=C2\SC(=S)N(NC(=O)c3ccccc3)C2=O)cc1 | inactive
